# Reference: PubChem BioAssay (NCI)
# About 83,000 compounds went through this panel and 20% of them were active in at least one assay; those are over-represented in the sample as a whole.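 Note: values are percent growth. 100 is the growth of untreated cells, values between 100 and 0 indicate rising inhibition; between -100 and 0 indicates cell death.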 Values without a mark were called inactive. Active and inactive are the calls of the source. Rule for the calls: active = growth percent below 10; inactive = the rest.
# Tested on: MCF7 breast
# Experiment: NCI-60 one-dose screen, 48 h (100 = growth as untreated, 0 = no growth, -100 = all killed)
# Conditions: 10 µM unless noted
row,Compound,growth
1,CN1c2ccccc2Sc2cc(C=C(C#N)C#N)ccc21,54.6%
2,CN1CCN(Cc2ccc(NC(=O)c3cncc(C#Cc4cnn5cccnc45)c3)cc2C(F)(F)F)CC1,-2.5% (active)
3,N#Cc1cccc(/C(N)=N/C(N)=N/c2nc3ccccc3s2)c1,23.1%
4,NS(=O)(=O)c1ccc(Nc2nc(N/N=C/c3c[nH]c4ccccc34)nc(Nc3ccccc3)n2)cc1,18.8%
5,N#C/C(=C\c1ccc(-c2ccc(Cl)cc2Cl)o1)c1ccc(F)cc1,66.9%
6,O=C1/C(=C/C=C/c2ccco2)SC(=S)N1C1CCCCC1,54.3%
7,O=C(Nc1cccc(Cl)c1)Nc1nc2ccc([N+](=O)[O-])cc2o1,12.1%
8,COc1cccc(C(=O)Nc2cccc(C#Cc3cccc4[nH]nc(N)c34)c2)c1,30.7%
9,COc1cc(OC)c(S(N)(=O)=O)cc1C(=O)/C=C/c1ccc(Cl)cc1,5.69% (active)
10,COc1cc2nc(Cl)nc(Nc3cccc(C4=Nc5c(N)nc(N)nc5NC(c5ccc(Br)cc5)C4)c3)c2cc1OC (centres undefined),39.3%
11,CC1=N[C@@H]2CN(C(=O)OC(C)(C)C)C[C@@H]2n2c1cc1ccccc1c2=O,95.6%
12,O=S(=O)(NCCNc1nccc(-n2cnc3ccccc32)n1)c1ccc(Br)cc1,78.4%
13,Cc1cc(-c2ccc(Cl)cc2)n(Cc2nnc(SCC(=O)Nc3ccc(S(N)(=O)=O)cc3)n2C2CCCCC2)n1,91%
14,COc1cc(OC)cc(C(=O)Nc2sc3c(c2C(N)=O)CCC(=O)C3)c1,24.4%
